This passage reports growth results from PubChem BioAssay (NCI).

Several values for one entry are separate records, joined by “and”; a condition that tells them apart may be missing. Identical values can stand only once. Compounds without any hit were thinned out: in the full panel of roughly 83,000, 20% have a hit.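 Plates (96-well) were seeded with cells, treated with compound at one concentration, and incubated for 48 hours before percent growth was determined.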 Values without a mark were called inactive. Activity calls are given as the source filed them. Rule for the calls: active = growth percent below 10; inactive = the rest.

In the assay the test system is MDA-MB-468 breast. The assay can be described thus: NCI-60 one-dose screen, 48 h (100 = growth as untreated, 0 = no growth, -100 = all killed). The note with it: 10 µM unless noted.
On to `COc1cc(C2CC(=O)Nc3nc(N)[se]c32)c(OC)c2c1OCO2` (stereo unspecified), for which the growth was 109%. `CC(=O)c1cccc(S(=O)(=O)F)c1`: the growth was 93.6%. In the case of `COc1cc2ncnc(Nc3ccc(F)c(Cl)c3)c2cc1OCC(=O)N1CCN(C)CC1`, the growth was -32.4% (active). As for `CC[C@@H](C)C(=O)O[C@H]1[C@H](O)[C@H]2[C@@H](CN3C[C@@H](C)CC[C@H]3[C@@]2(C)O)[C@@H]2C[C@]34O[C@]5(O)[C@@H](OC(=O)[C@@](C)(O)CC)CC[C@@]3(C)[C@@H]5[C@@H](OC(C)=O)[C@@H](OC(C)=O)[C@H]4[C@@]21O`, the growth is 90.6%. The figure for `COC(=O)C1=CCCN(C)C1` is 105% and 92.8%; for `COc1ccc2c(c1)NC1=C(C(=O)OC1)C2c1cc(OC)c(OC)c(OC)c1` (stereo unspecified) it is -16.3% (active).
